# Experimental data reported in PubChem BioAssay.
# “And” between values parts separate entries of the source, which are not always exact repeats. Equal entries are not always repeated. Results filed as inconclusive are left out. The source made the active and inactive calls.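 The calls were made as follows, unless noted: active = normalized viability below 100% at a tested concentration; inactive = the rest.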
# How the values were obtained:
# [1] = P. berghei load reduction in hepatocytes – cell-based, HepG2, luciferase luminescence, HepG2 viability, primary screen (AID 624349; in the data active = parasite load remaining mostly below about 12%, no sharp cut-off; inactive = mostly above about 10%;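 also: 100% = mean of DMSO negative control wells on the same plate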); conditions: P. berghei liver stage in HepG2, luciferase luminescence, concentration not given here; parasite load remaining: stronger effect = lower value; viability: measured here: HepG2 viability without parasites
# [2] = liver-stage malaria parasite load reduction – cell-based, known kinase inhibitor set, luminescence, hepatoma host viability (AID 624392; call rule not given here;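 also: infected cells incubated roughly two days before readout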); conditions: Plasmodium liver stage in hepatoma cells, luciferase luminescence, concentration not given here; liver cell % of control: measured here: host liver cell viability; parasite % of control: stronger effect = lower value
# [3] = altered dexamethasone sensitivity, NF-kB reporter, cell-based, luciferase, IL-1B stimulus (AID 624486; call rule not given here;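 as to percent of negative control (+Dex): 100% = mean signal of vehicle control wells on the plate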); conditions: IL-1B + dexamethasone, luminescence; percent of negative control (+Dex): actives lie on both sides, concentration not given here; z-score: measured here: IL-1B alone, no Dex
# [4] = biological target: Cellular tumor antigen p53 (Homo sapiens) (UniProt P04637); experiment: GFP-p53 level modulators in HPV16+ cells – imaging, known kinase inhibitor set, EGFP/DsRed ratio (AID 1053116; call rule not given here;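 also: cells exposed to compounds for 24 h at 37 °C before reading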); conditions: GFP-p53 stability, stronger effect = higher value; EGFP object count: measured here: GFP-p53 positive objects count
# [5] = inducers of IRF3 signaling, differentiated THP-1 – cell-based, PMA-stimulated THP-1, luminescence (AID 1053176; call rule not given here); conditions: PMA-differentiated THP-1, IRF3 reporter luminescence; stronger effect = higher value
# [6] = viability loss in pontine glioma line – cell-based, SU-DIPG-XVII, MIPE5.0, CellTiter-Glo, qHTS, dose response (AID 1347060; cut-off not given, nearly all actives have AC50 up to about 26 µM;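 as to AC50: cells exposed to compound for 48 hours before viability readout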); conditions: CellTiter-Glo ATP luminescence
# [7] = viability loss in pontine glioma line – cell-based, SU-DIPG-XXV, MIPE5.0, CellTiter-Glo, qHTS, dose response (AID 1347065; cut-off not given, nearly all actives have AC50 up to about 26 µM;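 also: cells exposed to compound for 48 hours before ATP readout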); conditions: CellTiter-Glo ATP luminescence
# [8] = growth inhibition of DIPG cells – cell-based, MIPE5.0 library, qHTS (AID 1347068; cut-off not given, nearly all actives have IC50 up to about 30 µM;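 as to IC50: cells exposed to compound for 48 hours before viability readout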); conditions: SU-DIPG-XXV viability
# [9] = viability loss with induced miR-34 in A549 – imaging, A549 dox-inducible miR-34, nuclei and caspase counts, primary screen (AID 1347080;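 active = compounds whose cell count with miR-34 switched on is under 0.7 times the count with it off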); conditions: A549 miR-34 inducible, Hoechst nuclei count, 48 h
# [10] = C. elegans survival during P. aeruginosa infection – whole organism (AID 651566; call rule not given here;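 also: tested at 14 µM; sign flipped so higher z means a lower ratio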); conditions: C. elegans killed by P. aeruginosa, survival ratio
# [11] = pro-inflammatory signaling induction in mouse macrophages – cell-based, murine, luminescence (AID 652131; call rule not given here); conditions: murine macrophage pro-inflammatory reporter, stronger effect = higher value
# [12] = MELAS cybrid and Rieske KO viability enhancers – cell-based, MELAS cybrids, Rieske KO mouse fibroblasts, CellTiter-Glo, primary screen (AID 1508586;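 active = mean z-score across replicates of 1.96 or higher in either the MELAS or the Rieske mutant cell line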;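 also: z relative to plate mean and SD of compound and empty wells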); conditions: low glucose
# [13] = viability loss in pontine glioma line – cell-based, SU-DIPG-XIII, MIPE4.0, CellTiter-Glo, qHTS, dose response (AID 1347061; cut-off not given, nearly all actives have AC50 up to about 37 µM;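 also: cells exposed to compound for 48 hours before readout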); conditions: CellTiter-Glo ATP luminescence
# [14] = viability loss in pontine glioma line – cell-based, JHH-DIPG-1, MIPE4.0, CellTiter-Glo, qHTS, dose response (AID 1347062; cut-off not given, nearly all actives have AC50 up to about 27 µM;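 as to AC50: cells exposed to compound for two days before readout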); conditions: JHH-DIPG-1 viability, CellTiter-Glo ATP luminescence
# [15] = viability loss in pontine glioma line – cell-based, SU-DIPG-IV, MIPE4.0, CellTiter-Glo, qHTS, dose response (AID 1347063; cut-off not given, nearly all actives have AC50 up to about 30 µM;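 also: compound exposure lasted 48 hours before the viability readout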); conditions: CellTiter-Glo ATP luminescence
# [16] = growth inhibition of DIPG cells – cell-based, MIPE4.0 library, CellTiter-Glo luminescence, qHTS (AID 1347066; cut-off not given, nearly all actives have AC50 up to about 30 µM;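 also: cells exposed to compound for 48 hours before readout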); conditions: SU-DIPG-VI viability, CellTiter-Glo ATP luminescence
# [17] = JHH-DIPG-1 glioma cell viability, MIPE5.0 library, CellTiter-Glo luminescence, qHTS (AID 1347067; cut-off not given, nearly all actives have AC50 up to about 26 µM;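 also: cells exposed to compound for 48 hours before readout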); conditions: JHH-DIPG-1 glioma viability, CellTiter-Glo ATP luminescence
# [18] = compounds altering HSF1 focus formation in cells – imaging, Selleck Cancer Library (AID 1347162; in the data active = plate-normalised HSF1 focus index below about 0.46); conditions: human cells, HSF1 nuclear foci imaging, at 10 µM; SSMD: measured here: HSF1 foci SSMD mean; cell count: measured here: cell number; plate-normalised HSF1 focus index: stronger effect = lower value
# [19] = drug combination growth inhibition, ovarian cancer – cell-based, oncology-focused library, rucaparib conditional, profiling panel (AID 1508598); conditions: patient-derived ovarian cancer cells, CellTiter-Glo viability, 144 h, stronger effect = lower value
# [20] = galactose survival enhancers in mitochondrial complex I cybrids – cell-based, galactose medium, ATP luminescence, primary screen (AID 1645843;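 active = z-score of at least 1.8 in each of two replicates, scored against plate mean and spread of sample wells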;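 also: positive z means more ATP and so rescue of galactose-driven cybrid death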); conditions: complex I mutant cybrid cells, 72 h, stronger effect = higher value
# [21] = MELAS cybrid survival, CellTiter-Glo 48 h, stronger effect = higher value
# [22] = Rieske KO mouse fibroblast survival, CellTiter-Glo 72 h
# Chain of Cellular tumor antigen p53 (Homo sapiens) (P04637 whole entry, looked up): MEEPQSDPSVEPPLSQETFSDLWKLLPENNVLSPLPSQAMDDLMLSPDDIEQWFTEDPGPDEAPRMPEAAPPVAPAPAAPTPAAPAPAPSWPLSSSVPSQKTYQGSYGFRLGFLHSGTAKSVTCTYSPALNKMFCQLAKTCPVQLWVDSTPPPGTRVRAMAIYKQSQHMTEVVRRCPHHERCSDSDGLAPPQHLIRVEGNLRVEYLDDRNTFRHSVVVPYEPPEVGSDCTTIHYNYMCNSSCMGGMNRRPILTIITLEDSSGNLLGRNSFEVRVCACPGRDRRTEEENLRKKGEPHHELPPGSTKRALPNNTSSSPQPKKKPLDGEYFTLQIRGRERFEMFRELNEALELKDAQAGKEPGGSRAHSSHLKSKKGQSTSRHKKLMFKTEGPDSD
compound,measurement,setting,value
O=C1NC(=O)C(c2c[nH]c3ccccc23)=C1c1c[nH]c2ccccc12,parasite load remaining,[1],50.4% (inactive)
same,viability,[1],162%
same,liver cell % of control,[2],97.5%
same,parasite % of control,[2],26.7% (inactive)
same,percent of negative control (+Dex),[3],98% (inactive)
same,z-score,[3],-0.485
same,EGFP object count,[4],22.5
same,EGFP/DsRed ratio,[4],0.273 (inactive)
same,fraction signal,[5],-0.0025 (inactive)
same,AC50,[6],11.8 µM (active)
same,AC50,[7],18.6 µM (active)
same,IC50,[8],18.6 µM (active)
same,fold change,"[9]; stronger effect = lower value, cell number ratio, induced over uninduced",1.26 (inactive)
same,fold change,[9]; measured here: relative caspase fold change +Dox/-Dox,0.968
same,cell count,"[9]; measured here: total cells with miR-34 induction, stronger effect = lower value",5130
same,cell count,[9]; measured here: total cells without miR-34 induction,4070
COc1cc(N2CCN(C(C)C)CC2)ccc1Nc1nc(Nc2ccc(F)cc2C(=O)NC[C@@H](O)CO)c2cc[nH]c2n1,liver cell % of control,[2],85%
same,parasite % of control,[2],330% (inactive)
same,percent of negative control (+Dex),[3],103% (inactive)
same,z-score,[3],0
same,z-score,[10],-0.875 (inactive)
same,z-score,[11],-0.151 (inactive)
same,EGFP object count,[4],3.5
same,EGFP/DsRed ratio,[4],0.273 (inactive)
same,fraction signal,[5],0 (inactive)
same,z-score,[12]; [21],-0.811 (inactive)
same,z-score,[12]; [22],0.239
CN(C)CCOc1ccc(-c2nc(-c3ccc4c(c3)CC/C4=N\O)c(-c3ccncc3)[nH]2)cc1,liver cell % of control,[2],69.4%
same,parasite % of control,[2],215% (inactive)
same,percent of negative control (+Dex),[3],118% (inactive)
same,z-score,[3],0.795
same,z-score,[10],-0.45 (inactive)
same,z-score,[11],1.26 (inactive)
same,EGFP object count,[4],9
same,EGFP/DsRed ratio,[4],0.212 (inactive)
same,fraction signal,[5],-0.008 (inactive)
same,outcome,[13],inactive
same,AC50,[14],18.7 µM (active)
same,AC50,[15],13.2 µM (active)
same,AC50,[16],11.8 µM (active)
same,AC50,[17],16.6 µM (active)
same,SSMD,[18],1.6
same,cell count,[18],7550
same,plate-normalised HSF1 focus index,[18],1.1 (inactive)
same,z-score,[12]; [21],0.717
same,z-score,[12]; [22],2.06
NC(=O)c1ccc(-c2nc(-c3ccc4c(c3)OCO4)c(-c3ccccn3)[nH]2)cc1,liver cell % of control,[2],92.1%
same,parasite % of control,[2],99.9% (inactive)
same,percent of negative control (+Dex),[3],92% (inactive)
same,z-score,[3],0.215
same,z-score,[10],-0.47 (inactive)
same,z-score,[11],5.36 (inactive)
same,EGFP object count,[4],5.5
same,EGFP/DsRed ratio,[4],0.161 (inactive)
same,fraction signal,[5],-0.007 (inactive)
same,outcome,[6],inactive
same,outcome,[13],inactive
same,outcome,[14],inactive
same,outcome,[15],inactive
same,outcome,[7],inactive
same,outcome,[16],inactive
same,outcome,[8],inactive
same,SSMD,[18],0.986
same,cell count,[18],7590
same,plate-normalised HSF1 focus index,[18],1.06 (inactive)
same,z-score,[12]; [21],-0.87 (inactive) and -0.497 (inactive)
same,z-score,[12]; [22],-0.512 and 0.389
same,viability,"[19]; at 0.000305 µM, OCI-C5x cells, with rucaparib 10 µM, 100% = cells with rucaparib alone",134% (inactive)
same,viability,"[19]; at 0.000305 µM, OCI-C5x cells, without rucaparib",138% (inactive)
same,viability,"[19]; at 0.000305 µM, OCI-P5x cells, with rucaparib 20 µM, 100% = cells with rucaparib alone",116% (inactive)
same,viability,"[19]; at 0.000305 µM, OCI-P5x cells, without rucaparib",105% (inactive)
same,viability,"[19]; at 0.00122 µM, OCI-C5x cells, with rucaparib 10 µM, 100% = cells with rucaparib alone",135% (inactive)
same,viability,"[19]; at 0.00122 µM, OCI-C5x cells, without rucaparib",143% (inactive)
same,viability,"[19]; at 0.00122 µM, OCI-P5x cells, with rucaparib 20 µM, 100% = cells with rucaparib alone",110% (inactive)
same,viability,"[19]; at 0.00122 µM, OCI-P5x cells, without rucaparib",103% (inactive)
same,viability,"[19]; at 0.00488 µM, OCI-C5x cells, with rucaparib 10 µM, 100% = cells with rucaparib alone",139% (inactive)
same,viability,"[19]; at 0.00488 µM, OCI-C5x cells, without rucaparib",135% (inactive)
same,viability,"[19]; at 0.00488 µM, OCI-P5x cells, with rucaparib 20 µM, 100% = cells with rucaparib alone",108% (inactive)
same,viability,"[19]; at 0.00488 µM, OCI-P5x cells, without rucaparib",99.5% (active)
same,viability,"[19]; at 0.0195 µM, OCI-C5x cells, with rucaparib 10 µM, 100% = cells with rucaparib alone",136% (inactive)
same,viability,"[19]; at 0.0195 µM, OCI-C5x cells, without rucaparib",143% (inactive)
same,viability,"[19]; at 0.0195 µM, OCI-P5x cells, with rucaparib 20 µM, 100% = cells with rucaparib alone",112% (inactive)
same,viability,"[19]; at 0.0195 µM, OCI-P5x cells, without rucaparib",101% (inactive)
same,viability,"[19]; at 0.0781 µM, OCI-C5x cells, with rucaparib 10 µM, 100% = cells with rucaparib alone",130% (inactive)
same,viability,"[19]; at 0.0781 µM, OCI-C5x cells, without rucaparib",147% (inactive)
same,viability,"[19]; at 0.0781 µM, OCI-P5x cells, with rucaparib 20 µM, 100% = cells with rucaparib alone",106% (inactive)
same,viability,"[19]; at 0.0781 µM, OCI-P5x cells, without rucaparib",94.4% (active)
same,viability,"[19]; at 0.313 µM, OCI-C5x cells, with rucaparib 10 µM, 100% = cells with rucaparib alone",130% (inactive)
same,viability,"[19]; at 0.313 µM, OCI-C5x cells, without rucaparib",146% (inactive)
same,viability,"[19]; at 0.313 µM, OCI-P5x cells, with rucaparib 20 µM, 100% = cells with rucaparib alone",105% (inactive)
same,viability,"[19]; at 0.313 µM, OCI-P5x cells, without rucaparib",102% (inactive)
same,viability,"[19]; at 1.25 µM, OCI-C5x cells, with rucaparib 10 µM, 100% = cells with rucaparib alone",146% (inactive)
same,viability,"[19]; at 1.25 µM, OCI-C5x cells, without rucaparib",153% (inactive)
same,viability,"[19]; at 1.25 µM, OCI-P5x cells, with rucaparib 20 µM, 100% = cells with rucaparib alone",114% (inactive)
same,viability,"[19]; at 1.25 µM, OCI-P5x cells, without rucaparib",92.1% (active)
same,viability,"[19]; at 5 µM, OCI-C5x cells, with rucaparib 10 µM, 100% = cells with rucaparib alone",198% (inactive)
same,viability,"[19]; at 5 µM, OCI-C5x cells, without rucaparib",187% (inactive)
same,viability,"[19]; at 5 µM, OCI-P5x cells, with rucaparib 20 µM, 100% = cells with rucaparib alone",102% (inactive)
same,viability,"[19]; at 5 µM, OCI-P5x cells, without rucaparib",93.9% (active)
same,z-score,[20],-0.03 (inactive)
